Data reported in PubChem BioAssay AID743293 (Broad Institute, 2014).
Measured potencies and affinities stand elsewhere. Activity calls are given as the source filed them.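 Rule for the calls: active = compounds lowering fluorescence with a fitted half-maximal concentration at or below a set limit tied to top dose; inconclusive = flat curve with 30 to 70% inhibition, or poor fit; inactive = the rest.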

What follows are molecules tested against Caspase-9 (Homo sapiens) (UniProt P55211) (assay: caspase-9 enzyme inhibition, dose response, selectivity assay for caspase-6 inhibitor project, biochemical, fluorescence, plate reader, cherry-picked samples (AID 743293)). Conditions: purified caspase-9, Z-LEHD-R110 cleavage fluorescence; series mostly up to 35 µM; activity change, negative = inhibition: at the top concentration.
Caspase-9 (Homo sapiens), sequence (P55211 whole entry, looked up): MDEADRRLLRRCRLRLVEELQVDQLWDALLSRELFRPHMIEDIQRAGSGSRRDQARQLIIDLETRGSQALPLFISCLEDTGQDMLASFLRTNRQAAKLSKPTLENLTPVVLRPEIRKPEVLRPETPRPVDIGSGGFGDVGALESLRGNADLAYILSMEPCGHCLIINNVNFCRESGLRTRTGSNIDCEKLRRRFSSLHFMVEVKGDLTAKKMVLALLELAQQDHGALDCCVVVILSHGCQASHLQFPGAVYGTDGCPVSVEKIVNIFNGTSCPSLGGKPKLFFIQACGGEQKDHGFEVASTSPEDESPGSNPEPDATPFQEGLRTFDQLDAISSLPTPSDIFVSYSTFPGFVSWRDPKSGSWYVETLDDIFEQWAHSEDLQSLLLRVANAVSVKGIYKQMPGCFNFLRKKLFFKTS

Activity change, negative = inhibition, inactive:
CCCCN(C(=O)c1cccc(-n2cccc2)c1)c1c(N)n(CCC)c(=O)[nH]c1=O 12.8%
O=P(c1ccccc1)(c1ccccc1)c1cc(S(=O)(=O)O)ccc1O -5.38%
O=C1CN(C(=O)COC(=O)c2ccc([N+](=O)[O-])s2)c2ccccc2N1 1.28%
O=c1c(O)cccc2cc(O)c(O)c(O)c12 -7.42%
[O-][n+]1onc2c1CCc1c-2nn(-c2ccccc2Cl)[n+]1[O-] 1.99%
CCCN(C(=O)c1cccc(-n2cccc2)c1)c1c(N)n(Cc2ccccc2)c(=O)[nH]c1=O 12.4%
Cn1cnnc1SCC(=O)Nc1ncc([N+](=O)[O-])s1 3.93%
COc1ccc(C(=O)OCC(=O)Nc2ncc([N+](=O)[O-])s2)cc1OC -3.4%
Cc1ccc(S(=O)(=O)Nc2csc(C)c2C(=O)O)cc1 2.43%
O=C(O)C1CCCCC1C(=O)Nc1cccc(Br)c1 (stereo not given) 14%
O=S(=O)(O)c1cc(O)c2cc(Nc3ccccc3)ccc2c1 13%
O=c1oc(-c2ccccc2)nc2sc3c(c12)CCC3 -0.653%
COc1ccc(NS(=O)(=O)c2ccc3c(c2)[C@H]2C=CC[C@H]2[C@@H](c2ccc(C(=O)O)cc2)N3)cc1 -9.07%
CC(CNc1ccccc1O)C(=O)O (stereo not given) -4.67%
O=c1c(CO)cc(CO)cc(CO)c1O -3.26%
CO[C@H]1CN(C)C(=O)c2cc(NC(C)=O)ccc2OC[C@@H](C)N(C(=O)CC2CC2)C[C@H]1C 26.4%
Cc1ccc(NC(=O)CN(C)C(=O)c2cccc(-n3cccc3)c2)cc1 2.92%
COc1cc(-c2ccc(Nc3ccccc3C(=O)O)c(OC)c2)ccc1Nc1ccccc1C(=O)O 0.463%
O=C(O)C1Nc2c(Cl)cc(Cl)c(Cl)c2C2C=CCC12 (stereo not given) 2.14%
CN(CC(=O)Nc1ccccc1Cl)C(=O)COC(=O)c1ccc([N+](=O)[O-])s1 -8.48%
COCCn1c2nc(=O)n(-c3ccccc3)c(=O)c-2nc2ccccc21 189%
Cc1[nH]nc(S(=O)CC(=O)O)c1[N+](=O)[O-] (stereo not given) 6.6%
CCOC(=O)c1sc2nc(OCCN3CCOCC3)cc(C)c2c1N 6.72%
O=C(O)/C(=C\c1ccc(Cl)c([N+](=O)[O-])c1)c1ccc(S(=O)(=O)N2CCCC2)s1 8.03%
Nc1cc2c(cc1Br)[nH]c(=O)c1ccccc12 -8.46%
CCCCN(C(=O)c1cccc(-n2cccc2)c1)c1c(N)n(Cc2ccccc2)c(=O)[nH]c1=O 16.8%
CCCSC1=N/C(=C\c2ccc([N+](=O)[O-])o2)C(=O)S1 1.27%
Cc1cc(C=O)c(C)n1-c1cc(C(=O)O)cc(C(=O)O)c1 0.218%
O=c1oc2ccccc2c2oc3cc(O)c(O)cc3c12 13.4%
COc1cc(NCCCCC(C)N)c2nccc(C)c2c1 (stereo not given) 3.91%
